# “And” between values parts separate entries of the source, which are not always exact repeats. Equal entries are not always repeated. More than one record can exist for a structure, and the calls need not agree. The source made the active and inactive calls. How the source made its calls: active means hit-call score of the fitted dose curve at least 0.9, where 1 is the maximum; inconclusive means response in the unintended direction; inactive means score below 0.9.
# Test system: Thyroperoxidase (TPO), gene 54314
# Assay: CCTE_Simmons_AUR_rTPO: CCTE's Amplex UltraRed Assay for Thyroperoxidase (TPO) Inhibition, Simmons Lab (AID 2283662);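 on AC50: potency for loss of signal meaning inhibition of peroxidase activity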
# Protocol: CCTE_Simmons_AUR_rTPO is a biochemical, single-readout assay that uses microsomes from rat thyroid gland in a tissue-based cell-free assay. Measurements were taken 0.5 hour after chemical dosing in a 384-well plate.CCTE_Simmons_AUR_rTPO is the assay component measured from the CCTE_Simmons_AUR_rTPO assay. It is designed to make measurements of thyroperoxidase (TPO) activity as detected with fluorescence intensity signals using the Amplex UltraRed technology as a form of enzyme activity reporter.Data from the assay component CCTE_Simmons_AUR_rTPO was analyzed at the endpoint, CCTE_Simmons_AUR_rTPO, in the positive analysis fitting direction relative to DMSO as the negative control and baseline of activity. Using a type of enzyme reporter, the Amplex UltraRed assay, loss-of-signal activity can be used to understand decreased peroxidase activity in the presence of excess […]. To generalize the intended target to other relatable targets, this assay endpoint is annotated to the oxidoreductase intended target family, where the subfamily is peroxidase.
# As described previously (Paul et al., 2014), the AUR substrate was repurposed to detect peroxidase (ie, TPO) activity in the presence of excess H2O2 for the AUR-TPO assay. The reaction profile for the 384-well format AUR-TPO assay is scaled to an 80 ul assay volume containing 25 uM AUR, 300 uM H2O2, and 5 ug microsomal protein in 200 mM phosphate buffer. The assay concentration of thyroid microsomal protein was approximately […]. First, rat microsomes containing TPO and diluent 200mM potassium phosphate buffer were added to opaque, black 384-well plates (Greiner, BioExpress; Kaysville, Utah) using an automated liquid handler (BioTek MicroFlo; Winooski, Vermont) with a plastic 5 ul tubing cassette. Similarly, AUR was added next by automated liquid handling. Test compounds were administered using a HDRT as described earlier to achieve a 0.5% final DMSO concentration. Finally, H2O2 (300 uM, final concentration) was then added by the BioTek MicroFlo to initiate the reaction. Microplates were incubated at 37C in the dark for 30min. Plates were then shaken on a fluorescence plate reader (FLUOStar Optima, BMG LabTech; GmbH, Germany), and endpoint fluorescence (top read) was measured using 10 flashes per well at 544/590nm excitation/emission. Three biological replicates of technical singles were run for every chemical concentration tested. A titrated range of MMI served as a positive control for TPO inhibition on each plate of the AUR-TPO screening campaign. Test chemicals were administered as a titrated series of 8 concentrations from 5 nM up to 87.5 uM [final] for 30 minutes prior to single endpoint detection. Dimethylsulfoxide [DMSO] was used as the vehicle control. Methimazole [MMI] was used as the positive control and was administered as a titrated series of 8 concentrations from 1 nM up to 271 uM [final].
SMILES,AC50,outcome
O=C(O)C(F)(F)C(F)(F)C(F)(F)C(F)(F)C(F)(F)C(F)(F)F,16.5 µM (active),inactive
CC1(C)CCC(Cc2ccc(Cl)cc2)C1(O)Cn1cncn1 (stereo not given),–,inactive
CC(C)(C)c1cc(O)ccc1O,1.84 µM (active) [middle of 5 runs],–
CCC1(c2ccc(N)cc2)CCC(=O)NC1=O (stereo not given),0.935 µM (active),–
COP(=S)(OC)Oc1ccc(Sc2ccc(OP(=S)(OC)OC)cc2)cc1,11.6 µM (active),–
O=C(Nc1ccc2[nH]ccc2c1)c1cc2cc(F)ccc2n1Cc1cccc(F)c1,1.62 µM (active),–
CC(C)c1cccc(C(C)C)c1O,10.3 µM (active),–
CCOC(=O)Nc1cccc(OC(=O)Nc2ccccc2)c1,1.38 µM (active),–
CCCCCCCCSC(=O)Oc1cc(Cl)nnc1-c1ccccc1,43.8 µM (active),–
CC(C)(c1ccc(OCC2CO2)cc1)c1ccc(OCC2CO2)cc1 (stereo not given),43.5 µM (active),–
Clc1ccc(COC(Cn2ccnc2)c2ccc(Cl)cc2Cl)cc1 (stereo not given),43.8 µM (active),–
CC12CC1(C)C(=O)N(c1cc(Cl)cc(Cl)c1)C2=O (stereo not given),–,inactive
C[C@H]1CCCC(=O)CCC/C=C/c2cc(O)cc(O)c2C(=O)O1,3.47 µM (active),–
COP(=O)(OC)O/C(=C\Cl)c1cc(Cl)c(Cl)cc1Cl,48.3 µM (active),–
Oc1cccc2cccnc12,18.4 µM (active) and 15.9 µM (active),–
CC(C)(C)CC(C)(C)c1ccc(O)cc1,11.6 µM (active),–
OCc1ccco1,28.5 µM (active),–
Clc1ccc(C2(Cn3cncn3)CC(Br)CO2)c(Cl)c1 (stereo not given),–,inactive
O=C(O)C(Cl)(Cl)Cl,–,inactive
CC1(C)Cc2cccc(O)c2O1,12.2 µM (active),–
Cc1ccccc1N,2.19 µM (active) and 2.51 µM (active),–
Cc1ccc2ccccc2c1C,34.3 µM (active),–
Cc1ccc(N)cc1Cl,0.0109 µM (active),–
CC(C)(c1ccccc1)c1ccc(O)c(C(C)(C)c2ccccc2)c1,19.6 µM (active),–
CCOP(=S)(OCC)Oc1nc(Cl)c(Cl)cc1Cl,10.4 µM (active),–
CCC(C)(C)c1ccc(O)c(C(C)(C)CC)c1,4.15 µM (active),–
NNC(=S)NN,0.205 µM (active),–
CCOP(=S)(OCC)SCSP(=S)(OCC)OCC,9.6 µM (active),–
CCCCCCCCc1ccc(O)cc1,6.82 µM (active),–

# Source: PubChem BioAssay (EPA / NIEHS)
